A short description of test [1]: NCI Yeast Anticancer Drug Screen. Data for the rad50 strain (AID 155).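 Note: 0% = growth of vehicle-only cultures of the same strain.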 Particulars: S. cerevisiae rad50 strain growth inhibition; at 50.0 µM; hits give high values. The procedure, abridged: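 DNA repair mutant yeast, compound exposure, growth read-out; inhibition is taken relative to vehicle.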
Test [2] can be described thus: NCI Yeast Anticancer Drug Screen. Data for the mec2-1 strain (AID 157). Particulars: S. cerevisiae mec2-1 strain, at 50.0 µM, hits give high values. The procedure, abridged:
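mec2-1 yeast strain, carrying an alteration in DNA damage repair or cell cycle control, was exposed to compounds; growth inhibition was measured relative to vehicle-treated controls.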

The nature of test [3]: NCI Yeast Anticancer Drug Screen. Data for the sgs1 mgt1 strain (AID 161).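 Note: 0% = growth of cultures given vehicle only.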 Particulars: S. cerevisiae sgs1 mgt1 strain, at 50.0 µM, hits give high values. The procedure, abridged:
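Compounds are added to genetically altered yeast, and growth is compared with cultures given vehicle alone to give percent inhibition.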

Test [4] is described as follows: NCI Yeast Anticancer Drug Screen. Data for the cln2 rad14 strain (AID 165).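 Note: 0% = growth equal to vehicle treated cultures.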 Particulars: S. cerevisiae cln2 rad14 strain, at 50.0 µM, hits give high values. The procedure, abridged:
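Yeast carrying cln2 and rad14 alterations (cell cycle control and DNA damage repair) were exposed to compounds. Growth inhibition was measured against vehicle-treated controls.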

Test [5] is described as follows: NCI Yeast Anticancer Drug Screen. Data for the bub3 strain (AID 167). Particulars: S. cerevisiae bub3 mutant strain, at 50.0 µM, hits give high values. The procedure, abridged:
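In this screen, a yeast mutant lacking normal mitotic checkpoint function is challenged with compound. Relative growth versus vehicle gives the inhibition value.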

Test [6] in a line: NCI Yeast Anticancer Drug Screen. Data for the mlh1 rad18 strain (AID 175). Particulars: S. cerevisiae mlh1 rad18 strain growth inhibition; at 50.0 µM; hits give high values. The procedure, abridged:
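Growth inhibition of the yeast strain was measured after compound exposure and expressed relative to vehicle-treated controls. The strain carries defined defects in DNA damage repair.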

Values joined by “and” are separate entries in the source; they are usually repeats but may differ in a detail not shown here. Identical values can stand only once. Compounds without any hit were thinned out: in the full panel of roughly 79,000, 15% have a hit. A number with no mark means an inactive call. Active and inactive are the calls of the source. Cut-off read from the data, not from the text of the source: active = growth inhibition above about 70%; inactive = the rest.

`NC1=C(c2nc(-c3ccccc3)cs2)C(c2ccco2)c2c(c3ccccc3oc2=O)O1` (configuration not stated): the growth inhibition in test [1] is -4.7%; in test [2] it was 5.05%; in test [3], 23.8%; in test [4], 13.2%; in test [5] it was 6.35%; in test [6] it was 12.9%.

As for `N#CNc1nnnn1-c1ccccc1` (tested in a mixture with another compound), the growth inhibition in test [1] was 7.7%; in test [2], 9.35%; in test [3], 0.55%; in test [4], 44.4%; in test [5], 11.8%; in test [6], -16.9%.

Turning to `CC1CC2CCC1(CO)CN2` (configuration not stated), the growth inhibition in test [1] was -0.45%; in test [2], 2.3%; in test [3], 0.1%; in test [4], 4.65%; in test [5], 0.85%; in test [6], 3.9%.

Consider `CN1CCN(Cc2ccccc2)CC1CC#N` (configuration not stated), for which the growth inhibition in test [1] is -17.3%; in test [2], -34.8%; in test [3], -24.1%; in test [4], -0.2%; in test [5] it was 2.65%; in test [6], -30.9%.

With `C(=NC1CCCCC1)c1c[nH]c2ccccc12`, the growth inhibition in test [1] was -24.9%; in test [2], -39.6%; in test [3], -5.05%; in test [4] it was 4.7%; in test [5], -27.5%; in test [6], -17.8%.

For the compound `[N-]=[N+]=Nc1nc2ccccc2c(N=[N+]=[N-])c1Cl`, the growth inhibition in test [1] was 6.85%; in test [2] it was -6.7%; in test [3], 5.6%; in test [4] it was 31.9%; in test [5], 5.45%; in test [6], 9.45%.

Regarding `Cc1cc(Cl)nc(N)n1`, the growth inhibition in test [1] was -5.3%; in test [2] it was 4.55%; in test [3] it was -5.4%; in test [4], -13.9%; in test [5] it was 10.1%; in test [6] it was -21.4%.

As for `C[n+]1ccccc1-c1ccc[n+](CCCC[n+]2cccc(-c3cccc[n+]3C)c2)c1`, the growth inhibition in test [1] is -8.5%; in test [2], -1.8%; in test [3] it was -7.5%; in test [4] it was -25.6%; in test [5] it was -8.65%; in test [6], 20%.

Regarding `Cc1ccc(CCl)c(C)c1`, the growth inhibition in test [1] was -21.1%; in test [2] it was 8.4%; in test [3], -6.95%; in test [4], -39%; in test [5] it was 5.45%; in test [6], -19%.

As to `Cn1cccc1-c1cccnc1`, the growth inhibition in test [1] is -23.8% and -4.7%; in test [2], -34.6% and -4.95%; in test [3], -4.8% and -7.45%; in test [4], 10.7% and 0.7%; in test [5] it was -19.3% and 0.05%; in test [6] it was -12.7% and -9.15%.

Regarding `COc1cc(Cl)c(OP(=O)(OC)OC)cc1Cl`, the growth inhibition in test [1] was -3.8%; in test [2], 9.4%; in test [3], 12.3%; in test [4], -1.9%; in test [5] it was -1.05%; in test [6] it was 5.75%.

As for `NC(Cc1ccccc1)c1nccs1` (configuration not stated), the growth inhibition in test [1] is -8.95%; in test [2], -26.6%; in test [3], -7.65%; in test [4] it was 11.2%; in test [5], -30.1%; in test [6], -2.6%.

On to `COc1ccccc1CC(C)NC(C)Cc1ccccc1OC` (configuration not stated), for which the growth inhibition in test [1] was 2.25%; in test [2] it was -3.4%; in test [3] it was 8.05%; in test [4] it was -1.8%; in test [5], -1.4%; in test [6], 7.6%.

`O=P(Cc1ccccc1)(Oc1ccccc1)Oc1ccccc1`: the growth inhibition is 89.8% (active) in test [1]; 56.5% in test [2]; 82.2% (active) in test [3]; 24.8% in test [4]; 40.1% in test [5]; 74.8% (active) in test [6].

On to `c1ccc2c(c1)CN1Cc3ccccc3C2C1`, for which the growth inhibition is 6.6% in test [1]; -12.3% in test [2]; -13.5% in test [3]; -13.7% in test [4]; 2.65% in test [5]; -6.35% in test [6].

In the case of `CC1=CC(C(=O)O)P(C)(=O)C1` (configuration not stated), the growth inhibition was -0.9% in test [1]; -18.2% in test [2]; -12.3% in test [3]; -11.6% in test [4]; 0.4% in test [5]; -10.3% in test [6].

Take `O=[N+]([O-])c1cccc(/C=C/c2ccc(S(=O)(=O)F)cc2)c1`: the growth inhibition in test [1] is 97.5% (active); in test [2], 93.8% (active); in test [3], 96.8% (active); in test [4], 93.8% (active); in test [5], 97.2% (active); in test [6], 97.3% (active).

On to `NC(Cc1ccc(Cl)cc1)P(=O)(O)O` (configuration not stated), for which the growth inhibition in test [1] is 7.7%; in test [2], -4.35%; in test [3] it was -6.75%; in test [4], -53.9%; in test [5], -12.1%; in test [6], -16.1%.

Regarding `O=C1C2C(C(=O)N1c1ccc(Cl)c(Cl)c1)C1(Cl)C(Cl)=C(Cl)C2(Cl)C1(Cl)Cl` (configuration not stated), the growth inhibition in test [1] was 91.8% (active); in test [2], 95.2% (active); in test [3], 96.1% (active); in test [4], 86.5% (active); in test [5] it was 94.1% (active); in test [6] it was 95.7% (active).

With `NCCN.NCCN.[Cl-].[O]=[Os+2]=[O]`, the growth inhibition in test [1] is 0.8% and 3.45%; in test [2], -22% and 1%; in test [3], -6.15% and -20.8%; in test [4], -20.3% and 23.3%; in test [5] it was -40.6% and 0.3%; in test [6], -6.3% and -13.2%.

Turning to `COc1cccc(C2(C#N)CCN(C)CC2)c1`, the growth inhibition in test [1] is 28.1%; in test [2], 23.1%; in test [3] it was 22.7%; in test [4], -7.45%; in test [5], 12.7%; in test [6] it was 62.5%.

Turning to `COC1=C(OC)C23CCc4ccc(OC)c(O)c4C2(CCN3)CC1=O` (configuration not stated), the growth inhibition in test [1] was 7.5%; in test [2] it was -10.7%; in test [3], 25.2%; in test [4] it was 14.1%; in test [5], 1.6%; in test [6] it was -27.4%.

The record behind these values is PubChem BioAssay (NCI).
